Assay results as given in the supplement of paper PMC8728848.
This is one part of a sample in which the strongest signals are shown more often than they occur.

What was measured:
Experiment in all cases: glycan array binding signal (z-score within array); higher = stronger binding
Details in all cases: glycan notation: IUPAC condensed, linker removed
[1] = target: Fuc(a1-2)Gal(b1-4)GlcNAc(b1-2)Man
Method in brief: (§1)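 Columns mapping to the same glycan were averaged after glycan names were converted to IUPAC-condensed notation. The data come from 3228 arrays in the Consortium for Functional Glycomics database, limited to those with an available protein sequence. Binding is reported as a within-array Z-score averaged across arrays of one protein sequence and across linkers.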

[2] = target: Fuc(a1-2)Gal(b1-4)[Fuc(a1-3)]GlcNAc(b1-2)[Fuc(a1-2)Gal(b1-4)[Fuc(a1-3)]GlcNAc(b1-4)]Man(a1-3)[Fuc(a1-2)Gal(b1-4)[Fuc(a1-3)]GlcNAc(b1-2)Man(a1-6)]Man(b1-4)GlcNAc(b1-4)GlcNAc
Method in brief: as §1

[3] = target: Fuc(a1-2)Gal6S(b1-4)Glc6S
Method in brief: as §1

[4] = target: Fuc(a1-2)[Gal(a1-3)]Gal(b1-3)GalNAc
Method in brief: as §1

[5] = target: Fuc(a1-2)[Gal(a1-3)]Gal(b1-4)GlcNAc(b1-2)Man(a1-3)[Fuc(a1-2)[Gal(a1-3)]Gal(b1-4)GlcNAc(b1-2)Man(a1-6)]Man(b1-4)GlcNAc(b1-4)[Fuc(a1-6)]GlcNAc
Method in brief: as §1

[6] = target: Fuc(a1-2)[Gal(a1-4)]Gal(b1-4)GlcNAc
Method in brief: as §1

[7] = target: Fuc(a1-2)[GalNAc(a1-3)]Gal(b1-4)GlcNAc(b1-6)GalNAc
Method in brief: as §1

[8] = target: Fuc(a1-3)[Gal(b1-4)]GlcNAc
Method in brief: as §1

[9] = target: Fuc(a1-3)[Gal(b1-4)]GlcNAc(b1-3)Gal(b1-4)[Fuc(a1-3)]GlcNAc
Method in brief: as §1

[10] = target: Fuc(a1-3)[Gal(b1-4)]GlcNAc(b1-3)Gal(b1-4)[Fuc(a1-3)]GlcNAc(b1-3)Gal(b1-4)[Fuc(a1-3)]GlcNAc
Method in brief: as §1

[11] = target: Fuc(a1-3)[Gal(b1-4)]GlcNAc(b1-4)Gal(b1-4)[Fuc(a1-3)]GlcNAc(b1-4)Gal(b1-4)[Fuc(a1-3)]GlcNAc
Method in brief: as §1

Fuc(a1-4)GlcNAc = target: Fuc(a1-4)GlcNAc
Method in brief: as §1

[12] = target: Gal(a1-3)Gal(b1-3)[Fuc(a1-4)]GlcNAc(b1-2)Man(a1-3)[Gal(a1-3)Gal(b1-3)[Fuc(a1-4)]GlcNAc(b1-2)Man(a1-6)]Man(b1-4)GlcNAc(b1-4)GlcNAc
Method in brief: as §1

[13] = target: Gal(a1-3)[Gal(a1-4)]Gal(b1-4)GlcNAc
Method in brief: as §1

[14] = target: Gal(a1-4)Gal(b1-3)GlcNAc(b1-2)Man(a1-3)[Gal(a1-4)Gal(b1-3)GlcNAc(b1-2)Man(a1-6)]Man(b1-4)GlcNAc(b1-4)GlcNAc
Method in brief: as §1

Gal(b1-3)Gal = target: Gal(b1-3)Gal
Method in brief: as §1

Gal(b1-3)GalNAc = target: Gal(b1-3)GalNAc
Method in brief: as §1

[15] = target: Gal(b1-3)[Neu5Ac(a2-6)]GalNAc
Method in brief: as §1

[16] = target: Gal(b1-3)[Neu5Ac(a2-6)]GlcNAc(b1-4)Gal(b1-4)Glc
Method in brief: as §1

[17] = target: Gal(b1-4)GlcNAc(b1-2)Man(a1-3)[Gal(b1-4)GlcNAc(b1-2)Man(a1-6)][Gal(b1-4)GlcNAc(b1-4)]Man(b1-4)GlcNAc(b1-4)[Fuc(a1-6)]GlcNAc
Method in brief: as §1

[18] = target: Gal(b1-4)GlcNAc(b1-2)Man(a1-3)[Man(a1-6)]Man(b1-4)GlcNAc(b1-4)GlcNAc
Method in brief: as §1

[19] = target: Gal(b1-4)GlcNAc(b1-3)Gal(b1-4)GlcNAc(b1-2)Man(a1-3)[Gal(b1-4)GlcNAc(b1-3)Gal(b1-4)GlcNAc(b1-2)Man(a1-6)]Man(b1-4)GlcNAc(b1-4)GlcNAc
Method in brief: as §1

[20] = target: Gal(b1-4)GlcNAc(b1-3)Gal(b1-4)GlcNAc(b1-3)Gal(b1-4)GlcNAc(b1-2)Man(a1-3)[Gal(b1-4)GlcNAc(b1-3)Gal(b1-4)GlcNAc(b1-3)Gal(b1-4)GlcNAc(b1-2)Man(a1-6)]Man(b1-4)GlcNAc(b1-4)GlcNAc
Method in brief: as §1

[21] = target: Gal(b1-4)GlcNAc(b1-3)Gal(b1-4)GlcNAc(b1-3)Gal(b1-4)GlcNAc(b1-3)Gal(b1-4)GlcNAc(b1-3)Gal(b1-4)GlcNAc(b1-2)Man(a1-3)[Gal(b1-4)GlcNAc(b1-3)Gal(b1-4)GlcNAc(b1-3)Gal(b1-4)GlcNAc(b1-3)Gal(b1-4)GlcNAc(b1-3)Gal(b1-4)GlcNAc(b1-2)Man(a1-6)]Man(b1-4)GlcNAc(b1-4)GlcNAc
Method in brief: as §1

[22] = target: Gal(b1-4)GlcNAc(b1-3)[Fuc(a1-3)GlcNAc(b1-6)]Gal(b1-4)Glc
Method in brief: as §1

Gal6S(b1-4)Glc = target: Gal6S(b1-4)Glc
Method in brief: as §1

[23] = target: GalNAc(b1-4)GlcNAc(b1-2)Man(a1-3)[GalNAc(b1-4)GlcNAc(b1-2)Man(a1-6)]Man(b1-4)GlcNAc(b1-4)GlcNAc
Method in brief: as §1

GalNAc(b1-6)GalNAc = target: GalNAc(b1-6)GalNAc
Method in brief: as §1

GalNAc6S(b1-4)GlcNAc = target: GalNAc6S(b1-4)GlcNAc
Method in brief: as §1

[24] = target: Glc(a1-6)Glc(a1-6)Glc(a1-6)Glc
Method in brief: as §1

[25] = target: GlcNAc(a1-4)Gal(b1-3)GlcNAc
Method in brief: as §1

[26] = target: GlcNAc(b1-2)Man(a1-3)[GlcNAc(b1-4)][GlcNAc(b1-2)Man(a1-6)]Man(b1-4)GlcNAc(b1-4)[Fuc(a1-6)]GlcNAc
Method in brief: as §1

[27] = target: GlcNAc(b1-3)Gal(b1-4)GlcNAc
Method in brief: as §1

[28] = target: GlcNAc(b1-3)Gal(b1-4)GlcNAc(b1-6)[GlcNAc(b1-3)Gal(b1-3)]GalNAc
Method in brief: as §1

[29] = target: GlcNAc(b1-3)[GlcNAc(b1-6)]GalNAc
Method in brief: as §1

GlcNAc(b1-6)GalNAc = target: GlcNAc(b1-6)GalNAc
Method in brief: as §1

[30] = target: Kdn(a2-3)Gal(b1-4)[Fuc(a1-3)]GlcNAc
Method in brief: as §1

[31] = target: Neu5Ac(a2-3)Gal(b1-4)GlcNAc(b1-3)Gal(b1-4)GlcNAc(b1-3)Gal(b1-4)GlcNAc(b1-2)Man(a1-3)[Neu5Ac(a2-3)Gal(b1-4)GlcNAc(b1-3)Gal(b1-4)GlcNAc(b1-3)Gal(b1-4)GlcNAc(b1-2)Man(a1-6)]GalNAc
Method in brief: as §1

[32] = target: Neu5Ac(a2-3)Gal(b1-4)GlcNAc(b1-3)Gal(b1-4)GlcNAc(b1-3)GalNAc
Method in brief: as §1

[33] = target: Neu5Ac(a2-3)Gal(b1-4)[Fuc(a1-3)]GlcNAc(b1-2)Man
Method in brief: as §1

[34] = target: Neu5Ac(a2-6)Gal(b1-4)GlcNAc(b1-2)Man(a1-3)[GlcNAc(b1-2)Man(a1-6)]Man(b1-4)GlcNAc(b1-4)GlcNAc
Method in brief: as §1

[35] = target: Neu5Ac(a2-6)Gal(b1-4)GlcNAc(b1-2)Man(a1-3)[GlcNAc(b1-4)][Neu5Ac(a2-6)Gal(b1-4)GlcNAc(b1-2)Man(a1-6)]Man(b1-4)GlcNAc(b1-4)GlcNAc
Method in brief: as §1

[36] = target: Neu5Ac(a2-6)Gal(b1-4)GlcNAc(b1-2)Man(a1-3)[Neu5Ac(a2-3)Gal(b1-4)GlcNAc(b1-2)Man(a1-6)]Man(b1-4)GlcNAc(b1-4)GlcNAc
Method in brief: as §1

[37] = target: Neu5Ac9Ac(a2-3)Gal(b1-4)GlcNAc
Method in brief: as §1

[38] = target: Neu5Gc(a2-3)Gal(b1-4)[Fuc(a1-4)]GlcNAc
Method in brief: as §1

B1: MGL1 (Mus musculus), P49300 (protein)
chain: MIYENLQNSRIEEKTQEPGKAPSQSFLWRILSWTHLLLFSLGLSLLLLVVVSVIGSQNSQLRRDLGTLRATLDNTTSKIKAEFQSLDSRADSFEKGISSLKVDVEDHRQELQAGRDLSQKVTSLESTVEKREQALKTDLSDLTDHVQQLRKDLKALTCQLANLKNNGSEVACCPLHWTEHEGSCYWFSESEKSWPEADKYCRLENSHLVVVNSLEEQNFLQNRLANVVSWIGLTDQNGPWRWVDGTDFEKGFKNWAPLQPDNWFGHGLGGGEDCAHITTGGPWNDDVCQRTFRWICEMKLAKES
In the case of B1, the “glycan array binding signal (z-score)” value [1] is reported as 0.007, the “glycan array binding signal (z-score)” value [2] is reported as 0.824 and the “glycan array binding signal (z-score)” value [3] is reported as 0.081. The “glycan array binding signal (z-score)” value [4] was -0.265, the “glycan array binding signal (z-score)” value [5] was -1.16 and the “glycan array binding signal (z-score)” value [6] was 1.45. For the same binder, the “glycan array binding signal (z-score)” value [7] was 0.044, the “glycan array binding signal (z-score)” value [8] was 5.46 and the “glycan array binding signal (z-score)” value [9] was 3.95. The “glycan array binding signal (z-score)” value [10] was 5.1, the “glycan array binding signal (z-score)” value [11] was 9.12 and the “glycan array binding signal (z-score)” value (Fuc(a1-4)GlcNAc) was 0.064. For the same binder, the “glycan array binding signal (z-score)” value [12] was -0.177, the “glycan array binding signal (z-score)” value [13] was 1.06 and the “glycan array binding signal (z-score)” value [14] was 2.41. For the same binder, the “glycan array binding signal (z-score)” value (Gal(b1-3)Gal) was -0.039, the “glycan array binding signal (z-score)” value (Gal(b1-3)GalNAc) was -0.112 and the “glycan array binding signal (z-score)” value [15] was -0.361. The “glycan array binding signal (z-score)” value [16] was 0.273, the “glycan array binding signal (z-score)” value [17] was 3.48 and the “glycan array binding signal (z-score)” value [18] was 0.201. The “glycan array binding signal (z-score)” value [19] was 2.62, the “glycan array binding signal (z-score)” value [20] was 3.01 and the “glycan array binding signal (z-score)” value [21] was 2.31. For the same binder, the “glycan array binding signal (z-score)” value [22] was 4.54, the “glycan array binding signal (z-score)” value (Gal6S(b1-4)Glc) was 0.208 and the “glycan array binding signal (z-score)” value [23] was 0.218. The “glycan array binding signal (z-score)” value (GalNAc(b1-6)GalNAc) was -0.374, the “glycan array binding signal (z-score)” value (GalNAc6S(b1-4)GlcNAc) was 0.509 and the “glycan array binding signal (z-score)” value [24] was -0.085. For the same binder, the “glycan array binding signal (z-score)” value [25] was 0.26, the “glycan array binding signal (z-score)” value [26] was 0.417 and the “glycan array binding signal (z-score)” value [27] was 0.138. For the same binder, the “glycan array binding signal (z-score)” value [28] was -0.907, the “glycan array binding signal (z-score)” value [29] was -0.368 and the “glycan array binding signal (z-score)” value (GlcNAc(b1-6)GalNAc) was 0.042. The “glycan array binding signal (z-score)” value [30] was 0.025, the “glycan array binding signal (z-score)” value [31] was 3.39 and the “glycan array binding signal (z-score)” value [32] was -0.308. For the same binder, the “glycan array binding signal (z-score)” value [33] was -0.66, the “glycan array binding signal (z-score)” value [34] was -0.089 and the “glycan array binding signal (z-score)” value [35] was -0.48. The “glycan array binding signal (z-score)” value [36] was -0.988, the “glycan array binding signal (z-score)” value [37] was -0.495 and the “glycan array binding signal (z-score)” value [38] was -0.153.
